HEK293 tox: cytotoxicity in counter-screen for GLP-1R inverse agonists; HEK293 cAMP-luciferase reporter cells, luminescence, 24 h; Potency, µM (series often up to 38.3 µM), most hits filed as inhibitors; 410,000 compounds, 0.13% hits;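 also: loss of luciferase light is scored as toxicity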
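Quantitative HTS format, 1536 wells, 200 cells/uL seeded. Compounds: 23 nL, 24 h, 37 °C. Detection: luciferase reagent, luminescence at 12 min RT; decreased signal taken as cytotoxic.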
PTHR1 ag: activates the human parathyroid hormone receptor PTHR1. HEK293 GP2 PTHR1 cells, GloSensor cAMP luminescence, 1 h. Potency, µM (top dose mostly 115 µM), usual class: activators. 410,000 compounds, 0.075% hits. AID 743266; also: nearly all actives have a fitted effect of over 55% in size
Target sequence (Q03431 whole entry, looked up): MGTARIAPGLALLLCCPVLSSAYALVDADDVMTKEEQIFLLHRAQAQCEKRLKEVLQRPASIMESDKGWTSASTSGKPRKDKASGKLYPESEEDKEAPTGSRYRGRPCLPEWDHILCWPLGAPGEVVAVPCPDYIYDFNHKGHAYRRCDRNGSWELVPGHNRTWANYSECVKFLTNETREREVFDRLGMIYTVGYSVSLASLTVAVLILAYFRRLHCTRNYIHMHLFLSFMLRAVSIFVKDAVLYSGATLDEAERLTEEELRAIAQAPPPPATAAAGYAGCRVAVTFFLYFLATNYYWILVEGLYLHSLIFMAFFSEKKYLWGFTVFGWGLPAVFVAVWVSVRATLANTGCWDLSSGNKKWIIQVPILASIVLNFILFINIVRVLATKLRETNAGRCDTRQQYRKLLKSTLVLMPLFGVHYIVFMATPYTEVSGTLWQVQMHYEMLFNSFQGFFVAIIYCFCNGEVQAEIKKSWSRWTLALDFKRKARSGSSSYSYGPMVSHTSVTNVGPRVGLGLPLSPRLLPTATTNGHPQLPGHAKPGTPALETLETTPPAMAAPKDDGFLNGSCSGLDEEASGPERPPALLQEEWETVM
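HEK-293-derived GP2 cells expressing PTHR1 and a GloSensor cAMP reporter, 3,000/well, plated overnight, given luciferin plus IBMX (each 0.5 mM as added) for 1 h at 37 °C, then compound for 1 h at 37 °C. Luminescence was read after 15 min at room temperature.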
GLP-1R inv ag: acts as inverse agonist at human GLP-1 receptor | Potency, µM (highest dose often 38.3 µM), most hits filed as inhibitors | 410,000 compounds, 1.6% hits | P43220 | AID 624417 | HEK293 GLP-1R CRE-luciferase, luminescence, 24 h; GLP-1R form is constitutively active; also: nearly all actives have a fitted effect of over 55% in size
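HEK293 cells stably co-expressing a cAMP-responsive luciferase reporter and constitutively active GLP-1R were seeded, incubated 12 h, then exposed to compounds for 24 h at 37 C. Luminescence was read 12 min after detection reagent; inverse agonists lower signal.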
GLP1R ag: GLP-1 receptor (human) agonism; P43220; HEK293 GLP-1R CRE-luciferase, luminescence, 4-6 h; cells express a hypersensitive GLP-1R form; Potency, µM (highest dose often 45.6 µM), hits mostly activators; 380,000 compounds, 0.007% hits; AID 624172
Of the large screens only hits and unclear results are named; the others gave an inactive call. An excerpt weighted towards active compounds, which were near 1.7% of everything screened. Calls follow the shape of the dose curve; as a rule, active = well fitted curve in the direction sought with a large enough effect; inconclusive = small, poorly fitted or top-dose-only effect, or another doubt; inactive = no such curve, though single readings can be large; an effect the other way counts as inactive or inconclusive.

CC(C)c1cc(-c2cc(C(=O)NCc3ccccc3)on2)nc(NCC2CC2)n1	GLP-1R inv ag 13µM
CCN(CC)c1nc2ccccc2n(Cc2cccc(OC)c2)c1=O	GLP-1R inv ag 3.5µM
Cc1cccc(-c2nc3scc(CCNS(=O)(=O)c4ccc5c(c4)OCCO5)n3n2)c1	none (no result: GLP1R ag)
CCN(C(=O)c1nn(C)c2c1CSc1ccccc1-2)c1cccc(C)c1	GLP-1R inv ag inconclusive (no result: GLP1R ag)
C[C@]12c3[nH]c4ccc(Cl)cc4c3CCN1C(=O)[C@@H](CC(=O)NCC13CC4CC(CC(C4)C1)C3)C[C@@H]2C(=O)N1CCOCC1	GLP-1R inv ag 10µM
COc1ccc(NC(=O)c2nc(SC)ncc2Cl)cc1	none
O=C(CSc1ccccc1)N1CCc2c([nH]c3ccccc23)C1c1ccc(Cl)cc1 (centres undefined)	GLP-1R inv ag 5µM (no result: GLP1R ag)
C=CCNC(=O)c1ccc(C2SCC(=O)N2Cc2ccccc2)cc1 (centres undefined)	none
CCCSc1ncc(Cl)c(C(=O)N(Cc2ccc(Cl)cc2)Cc2ccco2)n1	none (no result: GLP1R ag)
S=C(NCc1ccccc1)C(=S)NCc1ccccc1	GLP-1R inv ag 10µM
O=C1c2ccccc2NC(c2ccc(Cl)cc2Cl)N1Cc1ccccc1 (centres undefined)	GLP-1R inv ag 7.1µM
CC(=O)O[C@H]1[C@@H](O)[C@H](O)[C@H](Oc2c(O)c(C)c3c4c2[C@@H](C)CC[C@@H]4[C@@H](C)C[C@H]3C=C(C)C)O[C@H]1C	HEK293 tox inconclusive, GLP-1R inv ag 11µM
O=C(Nc1ccc(-c2cc(C(F)(F)F)nn2-c2ccccc2)cc1)c1cccc(F)c1	GLP-1R inv ag inconclusive (no result: GLP1R ag)
CC(C)c1ccc(Nc2nc(N3CCOCC3)nc(N3CCOCC3)n2)cc1	GLP-1R inv ag inconclusive
Cc1ccc(Cl)cc1NC(=O)COC(=O)CC(C)(C)CC1=NS(=O)(=O)c2ccccc2N1	GLP-1R inv ag inconclusive
COc1ccc(C(=O)CN2CCN(CCN3C(=O)c4cccc5cccc(c45)C3=O)CC2)cc1	GLP-1R inv ag inconclusive
CCCCn1cnc2cc(NCc3ccccc3Cl)ccc21	none
N#CCSc1nc2c(c(=O)n1Cc1ccco1)C1(CCCC1)Cc1ccccc1-2	GLP-1R inv ag 5.6µM
COC(=O)c1ccc(C(=O)OC)c(NC(=O)CSCc2ccc(Br)cc2)c1	GLP-1R inv ag 7.9µM
C/C(=N\NC(=S)Nc1ccccc1C)c1ccc(O)cc1	HEK293 tox inconclusive, GLP-1R inv ag 10µM
CCC(Cn1nnc2ccccc2c1=O)NC(=O)Nc1ccc(C)c(C)c1 (centres undefined)	none (no result: GLP1R ag)
COc1ccc(N(CC(=O)NC2CC3CCC2C3)S(=O)(=O)c2ccc(C)cc2)cc1OC (centres undefined)	none
COc1ccc(CN2CCN(Cc3nc4ccccc4s3)CC2CCO)c(C)c1C (centres undefined)	HEK293 tox inconclusive, GLP-1R inv ag 7.9µM
CN1CCN(C(=O)CN2C(=O)NC(C)(c3ccc4ccccc4c3)C2=O)CC1 (centres undefined)	none
COc1ccc(/C=C2\SC(=N)N(c3nccs3)C2=O)cc1OC	GLP-1R inv ag 10µM
CC(=O)NCCC(=O)N1CCc2c([nH]c3ccccc23)C1c1cccc(Cl)c1 (centres undefined)	GLP-1R inv ag 5µM
Cn1c(Cc2cccs2)nnc1SCC(=O)N1CCCc2ccccc21	none
CCSc1nnc(NC(=O)NC(CC)(C(F)(F)F)C(F)(F)F)s1	HEK293 tox inconclusive, GLP-1R inv ag 7.1µM
COc1ccc(CCNC(=O)c2ccc3c(c2)N(Cc2ccccc2Cl)C(=O)c2ccccc2S3)cc1OC	none (no result: GLP1R ag)
CC1(C)CC(=O)C=C(c2cc3ccccc3s2)C1	HEK293 tox inconclusive
CC[C@H](C)[C@H](NC(=O)[C@H](CO)NC(=O)[C@H](CC(N)=O)NC(=O)[C@H](CC(C)C)NC(=O)[C@H](Cc1ccc(O)cc1)NC(=O)[C@H](CCCCN)NC(=O)[C@H](CCCCN)NC(=O)[C@@H](NC(=O)[C@H](C)NC(=O)[C@H](CCSC)NC(=O)[C@H](CCC(N)=O)NC(=O)[C@H](CCCCN)NC(=O)[C@H](CCCNC(=N)N)NC(=O)[C@H](CC(C)C)NC(=O)[C@H](CCCNC(=N)N)NC(=O)[C@@H](NC(=O)[C@H](Cc1ccc(O)cc1)NC(=O)[C@H](CC(N)=O)NC(=O)[C@H](CC(=O)O)NC(=O)[C@@H](NC(=O)[C@H](Cc1ccccc1)NC(=O)[C@@H](NC(=O)[C@H](C)NC(=O)[C@H](CC(=O)O)NC(=O)[C@H](CO)NC(=O)[C@@H](N)Cc1c[nH]cn1)C(C)C)[C@@H](C)O)[C@@H](C)O)C(C)C)C(=O)N[C@@H](CC(C)C)C(=O)N[C@@H](CC(N)=O)C(=O)O	none (no result: HEK293 tox, PTHR1 ag, GLP-1R inv ag)
O=C1c2cccc(O)c2C(=O)c2c(O)cccc21	none (no result: HEK293 tox, PTHR1 ag, GLP-1R inv ag)
O=C(c1ccc(Cl)c(Cl)c1)N1CCC(=O)N(C(COCc2cccc(Cl)c2)Cc2ccccc2)CC1 (centres undefined)	GLP-1R inv ag 3.98µM
Cc1ccc(CSc2cn(CC(=O)N3CCCCCC3)c3ccccc23)cc1	GLP-1R inv ag 10µM (no result: GLP1R ag)
Cc1cccc(-n2ncc3c(N4CCOCC4)ncnc32)c1	GLP-1R inv ag 3.2µM
Fc1cccc(NC(=S)NCc2ccccc2Cl)c1	GLP-1R inv ag 10µM
CCN1CCc2nc3sc(C(=O)c4ccccc4)c(N)c3cc2C1	none (no result: GLP1R ag)
CN1CCCN(C(=O)c2cc(-c3cccc4ccccc34)nc3ccccc23)CC1	GLP-1R inv ag 7.9µM
CSCCC(NC(=O)c1ccccc1)C(=O)N1CCN(C(=O)c2ccccc2)CC1 (centres undefined)	none
Cc1nn(C(C)C)c(C)c1CN1CCC(C(=O)Nc2cccc(-c3cccc(F)c3)c2)CC1	HEK293 tox inconclusive, GLP-1R inv ag 5µM
CCOC(=O)C1(CCCc2ccccc2)CCN(C(=O)Cc2nonc2C)CC1	GLP-1R inv ag 11µM
O=C(NCC(c1ccco1)N1CCCC1)c1ccc(Cl)cc1 (centres undefined)	GLP-1R inv ag inconclusive
CCOC(=O)c1c(C)oc2nc(C)nc(N3CCN(c4cccc(C)c4C)CC3)c12	PTHR1 ag inconclusive (no result: GLP1R ag)
CCOC(=O)C1=C(CNCCc2ccc(Cl)cc2)NC(=O)NC1c1cccc([N+](=O)[O-])c1 (centres undefined)	GLP-1R inv ag 10µM
CCc1nc2ccc(C(=O)NCCc3c[nH]c4ccccc34)cn2c1N(C=O)CCC(C)C	HEK293 tox inconclusive, GLP-1R inv ag 5.6µM
COc1ccc(CN2C(=O)C(C)N(C(=O)c3c(F)cccc3F)c3ccccc32)cc1 (centres undefined)	GLP-1R inv ag inconclusive
CCCCOc1ccc(C(=O)NCCS(=O)(=O)N2CCN(c3ccccc3OC)CC2)cc1	GLP-1R inv ag 10µM (no result: GLP1R ag)
CCOC(=O)C1CCC(CN(Cc2c(Cl)cccc2Cl)S(=O)(=O)c2ccc(F)c(C)c2)CC1 (centres undefined)	none (no result: GLP1R ag)
O=C(OCc1nnc(-c2ccccc2)o1)c1cn(-c2ccccc2)nc1-c1ccccc1	GLP-1R inv ag 13µM
CCC(C)(C)n1nnnc1C(c1ccccc1)N1CCN(Cc2ccccc2)CC1 (centres undefined)	none
CN1CCN(C2Cc3cc(Cl)ccc3Sc3cc(F)ccc32)CC1 (centres undefined)	HEK293 tox inconclusive, GLP-1R inv ag 5µM
O=C1C=C(c2cc3ccccc3s2)CCC1	GLP-1R inv ag 2.5µM
COCCNC(=S)NCc1ccc2[nH]c3c(c2c1)CCCC3	GLP-1R inv ag inconclusive
O=C(COc1ccccc1-c1ccccc1)N/N=C/c1ccncc1	GLP-1R inv ag inconclusive
COCC(=O)OC/C(O)=C(\C#N)c1nc2ccccc2[nH]1	HEK293 tox inconclusive, GLP-1R inv ag 5.01µM
COc1ccccc1CNC(=O)CN1C(=O)COc2ccc(S(=O)(=O)N3CCC(C)CC3)cc21	none
COc1ccc(C(=O)NNC(=O)OC(C)(C)C)cc1	none
CCOC(=O)c1cccc(NC(=O)c2ccc3snnc3c2)c1	none
Cc1ccccc1OCC(=O)Nc1ccc(N2CCN(C)CC2)c(Cl)c1	GLP-1R inv ag 4.5µM
C[C@@H]1CN([C@@H](C)CO)C(=O)c2cc(NC(=O)c3ccccc3)ccc2O[C@@H](C)CCCCO[C@@H]1CN(C)Cc1ccc(C(F)(F)F)cc1	GLP-1R inv ag 11.2µM

Screening data as filed in PubChem.
